Test results as given in PubChem BioAssay AID720582 (The Scripps Research Institute Molecular Screening Center, 2013).
Out of some 370,000 compounds screened, about 2,300 (0.62%) were called active.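 Rule for the calls: active = inhibition above a per-campaign cutoff equal to the mean of compounds falling between control-based bounds plus 3 SD (cut at about 20% in these data); inactive = the rest.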 The list comes from a sample in which actives are over-represented; it also holds similar structures and randomly drawn compounds.

These compounds were tested against Disintegrin and metalloproteinase domain-containing protein 10 (Homo sapiens) (UniProt O14672) (assay: human ADAM10 inhibitors, primary screen, biochemical, QFRET, HTS (AID 720582;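 note: 0% = DMSO wells while the 100% control is not disclosed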)). Conditions: recombinant ADAM10, EDANS/DABCYL FRET peptide cleavage, 3 h; at 7 µM; active compounds read high.
Chain of Disintegrin and metalloproteinase domain-containing protein 10 (Homo sapiens) (O14672 214-748 limits assumed): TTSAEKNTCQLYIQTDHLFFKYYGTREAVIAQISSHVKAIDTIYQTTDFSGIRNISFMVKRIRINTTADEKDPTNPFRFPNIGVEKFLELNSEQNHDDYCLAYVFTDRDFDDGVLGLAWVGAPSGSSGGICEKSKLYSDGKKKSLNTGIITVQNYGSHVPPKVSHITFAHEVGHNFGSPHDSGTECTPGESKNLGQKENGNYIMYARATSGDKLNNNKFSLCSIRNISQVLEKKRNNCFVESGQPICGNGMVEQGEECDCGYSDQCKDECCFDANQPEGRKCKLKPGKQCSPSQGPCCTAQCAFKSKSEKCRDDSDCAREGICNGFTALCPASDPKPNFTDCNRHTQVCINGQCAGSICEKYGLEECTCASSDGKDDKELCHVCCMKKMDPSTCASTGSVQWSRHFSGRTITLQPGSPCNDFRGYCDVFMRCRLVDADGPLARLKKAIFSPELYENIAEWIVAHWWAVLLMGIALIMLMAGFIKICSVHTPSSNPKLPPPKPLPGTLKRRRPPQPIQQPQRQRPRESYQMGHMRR

Structure (SMILES) | inhibition
C=CCN(C(=O)[C@@H](CCCC)[C@@H](O)c1ccc(Cl)cc1)c1ccccc1 | 11.4% (inactive)
COc1ccc(C(=O)COC(=O)c2c(C)noc2C)cc1Cl | 3.87% (inactive)
COc1cccc(C2CC(c3ccccc3)=NN2S(=O)(=O)c2ccccc2)c1OC (centres undefined) | 29.9% (active)
CCOc1cc(NC(=O)c2ccccc2C(=O)O)c(OCC)cc1NC(=O)c1ccccc1F | 26.7% (active)
C=CCN(Cc1ccc2c(c1)OCO2)C(C#CC1CC1)C(C)(C)C (centres undefined) | -9.94% (inactive)
O=C1NC(Nc2nc3ccccc3s2)(C(F)(F)F)C(=O)N1C1CCCCC1 (centres undefined) | 21% (active)
CC[C@@]12C(=O)N(c3ccccc3)C(=O)N1[C@H](c1ccc(Br)cc1)[C@@H]1C(=O)N(C(C)(C)C)C(=O)[C@@H]12 | 15.3% (inactive)
CCCC1CCC2(CCCN2CCOC(=O)NCc2ccccc2)CC1 (centres undefined) | -8.67% (inactive)
CC1CCCC(C)N1C(=O)CN1CCN(c2nc(-c3ccc(F)cc3)cs2)CC1 (centres undefined) | 1.47% (inactive)
CCn1c(=O)n2n(c1=O)[C@@]1(C=C3CCCC[C@H]32)N=C(NC(=O)c2ccccc2)N(Cc2ccccc2)[C@H]1Cc1ccccc1 | 9.57% (inactive)
Cc1ccc(C)c(NC(=O)NNC(=O)c2ccc3ccccc3c2O)c1 | -78.3% (inactive)
CCCNC(=O)C1CC(=O)N(c2ccc(OCc3ccccc3)cc2)C1 (centres undefined) | -1.57% (inactive)
COc1ccc([C@H]2CC(=O)C=C(c3ccc(OC(F)(F)F)cc3)C2)cc1OC | 21% (active)
Cn1c(Cc2cccs2)nnc1SCC(=O)Nc1ccccc1 | -5.09% (inactive)
CC(C)(C)c1ccc(S(=O)(=O)NCC2CCN(C(=O)C(=O)c3cc4ccccc4o3)CC2)cc1 | 24.4% (active)
COc1ccc(C(=O)OCCN(C)C2CN(Cc3cn(Cc4cccc(C)c4)nn3)S(=O)(=O)C2)cc1OC (centres undefined) | 2.95% (inactive)
O=C1CCC2(CCC(c3ccc(Cl)cc3)CC2)N1CCO (centres undefined) | -9.03% (inactive)
COC(=O)[C@@]12CCCCC=C1N(CCc1ccc(Cl)cc1)C(=O)[C@H]2CC(=O)NCc1ccc(OC)c(OC)c1 | 5.19% (inactive)
COc1cccc(CNC(=O)C2CCCN(c3nc4ccccc4o3)C2)c1OC (centres undefined) | 2.5% (inactive)
CCOc1cc(NC(=O)CCl)c(OCC)cc1NC(C)=O | -2.95% (inactive)
Cc1ccc(OCC(=O)Nc2ccc(C(=O)O)cc2NC(=O)COc2ccc(C)c(C)c2)cc1C | -2.89% (inactive)
Cc1nc2ccc(C(=O)N3CCN(C(=O)C(C)(C)C)CC3)cc2n1C1CCCC1 | 1.94% (inactive)
CN(NS(=O)(=O)c1cccs1)c1ncc(C(F)(F)F)cc1Cl | -3.41% (inactive)
CC(c1c[nH]c2ccccc12)c1c(-c2ccccc2)n(C)c2ccccc12 (centres undefined) | -17.9% (inactive)
